Data as given in the supplement of paper PMC5734697.

Tested on: Caenorhabditis elegans
Experiment: growth (movement index) relative to DMSO control, secondary screen (log2 fold change); higher = more growth (less anthelmintic activity)
Conditions: 10 µM, 5 days, 20 °C, stage: L1 start
Method: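 C. elegans growth assay: synchronised L1 larvae (~20 per well) in S-complete medium with HB101 E. coli were grown in 96-well plates with Pathogen Box compound at 10 µM (1% DMSO) for 5 days at 20 °C. Motility/growth was quantified by whole-plate movie imaging (INVAPP/Paragon movement index). The score is the log2 fold change of the median movement of 5 replicate wells (on different plates) relative to DMSO-only wells. The secondary screen retested the top 20 hits with the same library material (n = 5, 10 µM).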

Row | Structure (SMILES) | growth (log2)
1 | O=C(Nc1ccc(F)c(-c2nc3cc(-c4ccccc4)cnc3[nH]2)c1)N1CCCC1 | -4.01
2 | CC(C)n1ncc2c(C(=O)NCC(c3cccs3)N3CCOCC3)cc(-c3ccccc3)nc21 (stereo not drawn) | -8.04
3 | CC(=O)OCC1OC([S-])C(OC(C)=O)C(OC(C)=O)C1OC(C)=O.CCP(CC)CC.[Au+] (stereo not drawn) | -7.16
4 | CCOC(=O)NC(=O)c1ccsc1NC(=O)c1nc2ccccc2s1 | -1.05
5 | CCc1ccc([C@@H]2C[C@H](C(F)(F)F)n3ncc(C(=O)NCc4ccc(OC)cc4)c3N2)cc1 | -3.6
6 | O=C(c1ccco1)N(CCCn1ccnc1)c1nc2c(Cl)cccc2s1 | -3.66
7 | CC(C)(C)CN1C(=O)C(c2ccccc2)(c2ccccc2)N=C1N | -5.87
8 | COC(=O)Nc1nc2cc(C(=O)c3ccccc3)ccc2[nH]1 | -5.72
9 | Cc1cc(C(=O)Nc2ccc(-c3ccccc3)cc2)no1 | -6.92
10 | O=C(Nc1cccnc1)c1c(O)c2cccc3c2n(c1=O)CC3 | -4.82
11 | COC(=O)C1=C(C)NC(C)=C(C(=O)OC(C)C)C1c1cccc2nonc12 (stereo not drawn) | -1.42
12 | Nc1ccc(C(=O)Nc2ccc(-c3nc4ccccc4o3)cc2)cc1 | -5.41
13 | CC(C)C(C(=O)Nc1ccc(S(=O)(=O)N(C)C)cc1)c1ccc(Cl)cc1 (stereo not drawn) | -2.66
14 | O=C(Nc1ccc2c(c1)B(O)OC2)c1ccccc1C(F)(F)F | -7.62
15 | CN1CCN(c2cc(-c3ccc(F)cc3)nc(-c3ccncc3)n2)CC1 | -2.12
16 | Clc1ccc(-n2cc(COc3ccnc4ccccc34)nn2)cc1 | -2.02
17 | CC(C)n1nc(-c2cc3c(Cl)cccc3[nH]2)c2c(N)ncnc21 | -1.13
18 | O=C(Nc1nc(-c2ccccn2)cs1)C1CC1c1ccccc1F (stereo not drawn) | -0.836
